Screening data deposited in PubChem by National Center for Advancing Translational Sciences (NCATS).
An excerpt weighted towards active compounds, which were near 2.7% of everything screened.
LDHA block – LDHA (human) enzyme inhibition; P00338; purified LDHA, NADH/diaphorase-resazurin fluorescence; active compounds read low; activity change, % (values are at about 110 or 230 µM); 480,000 compounds, 0.15% hits; AID 1347041; in the data active means activity change below about -30%; inconclusive means mostly about -25% to -30%
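Remaining NADH was detected by diaphorase (0.133 mg/mL) converting 37 µM resazurin to fluorescent resorufin, read at 0 and 20 minutes. The preceding 5-minute room-temperature reaction used 2 nM LDHA, 0.2 mM sodium pyruvate and 0.06 mM NADH at pH 7.4.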
Nrf2 inh – Nrf2 pathway inhibition; 360,000 compounds, 2.1% hits; A549 ARE-Fluc reporter, luciferase luminescence, 18-24 h; Potency, µM (titrated, usually from 46 µM), hits mostly inhibitors; further: nearly all actives have a fitted effect of over 60% in size
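Nrf2 activity is the BugLite luminescence, read 15 min after reagent at room temperature, following CellTiter-Fluor cytotoxicity readout (30 min, 37C). Compound titrations were applied for 18-24 h to 5000 A549 ARE_Fluc cells/well in 5% FBS OPTI-MEM.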
ALOX12 inh – ALOX12 (human) lipoxygenase inhibition | 580,000 compounds, 1.1% hits | purified 12hLO, xylenol orange hydroperoxide absorbance | AID 1671190 | Potency, µM (top dose mostly 108 µM), usual class: inhibitors | P18054
Target sequence (P18054 whole entry, looked up): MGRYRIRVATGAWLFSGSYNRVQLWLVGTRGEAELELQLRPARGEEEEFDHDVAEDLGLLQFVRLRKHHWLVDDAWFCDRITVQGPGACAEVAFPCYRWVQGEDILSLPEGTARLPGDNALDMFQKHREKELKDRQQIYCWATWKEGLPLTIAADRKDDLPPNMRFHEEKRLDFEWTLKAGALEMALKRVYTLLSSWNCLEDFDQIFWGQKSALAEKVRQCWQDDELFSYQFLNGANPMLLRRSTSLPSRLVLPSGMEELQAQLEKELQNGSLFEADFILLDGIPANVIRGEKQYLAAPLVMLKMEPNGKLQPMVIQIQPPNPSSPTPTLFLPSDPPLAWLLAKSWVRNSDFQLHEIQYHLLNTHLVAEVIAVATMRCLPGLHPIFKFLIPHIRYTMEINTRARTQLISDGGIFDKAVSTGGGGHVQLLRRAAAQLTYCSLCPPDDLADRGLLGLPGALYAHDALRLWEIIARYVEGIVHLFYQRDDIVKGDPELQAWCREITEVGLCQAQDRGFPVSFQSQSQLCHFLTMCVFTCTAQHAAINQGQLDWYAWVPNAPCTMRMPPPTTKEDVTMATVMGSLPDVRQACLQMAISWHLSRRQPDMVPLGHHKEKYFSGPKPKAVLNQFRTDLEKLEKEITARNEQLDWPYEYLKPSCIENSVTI
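Purified human 12hLO (150 nM final) in 25 mM Hepes, 0.01% Triton X-100, pH 7.0 was preincubated 15 min at room temperature with compound. Then 40 uM arachidonic acid was added, 30 min. Hydroperoxide was read by Fe-XO absorbance ratio 573/405 nm.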
Nrf2 ARE act – activates Nrf2 signaling; AREc32 ARE-luciferase reporter (MCF7-derived line), luminescence, 24 h; AID 624171; 410,000 compounds, 0.31% hits; Potency, µM (titrated, usually from 46.1 µM), usual class: activators; further: nearly all actives have a fitted effect of over 65% in size
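ARE-driven firefly luciferase activity in AREc32 cells measured after a 24 hr compound exposure at 37 deg C, using Steady-Glo reagent and a 30 min room-temperature hold.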
A549 tox – counter-screen for Nrf2 inhibitors: cytotoxicity in A549 cells; A549 ARE-Fluc cells, CellTiter-Fluor viability, 18-24 h; Potency, µM (highest dose often 46 µM), usual class: inhibitors; 390,000 compounds, 0.16% hits
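A549 ARE-Fluc cells in 5% FBS OPTI-MEM, 5000 cells/well, rested 2 h then exposed to compounds in concentration-response for 18-24 h at 37 °C. Viability by CellTiter-Fluor fluorescence (Ex 405/Em 525) after 30 min; luciferase luminescence (BugLite, 15 min, RT) read afterwards.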
IDH1 R132H inh – blocks human mutant IDH1 R132H enzyme. O75874. IDH1-R132H enzyme, NADPH consumption, diaphorase/resazurin fluorescence. Potency, µM (highest dose often 76.6 µM), usual class: inhibitors. 390,000 compounds, 0.093% hits; further: nearly all actives have a fitted effect of over 65% in size
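IDH1-R132H (0.5 ug/mL dispensed) in pH 7.5 Tris buffer was preincubated 30 min with compound, then given a substrate mix of 0.016 mM NADPH and 2 mM alpha-KG for 80 min at room temperature; remaining NADPH was read by diaphorase/resazurin fluorescence.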
Each line names hits and unclear results; the compound was inactive in the other large screens. Unless noted, the call rests on the fitted dose curve; in most records, active means well fitted curve in the direction sought with a large enough effect; inconclusive means small, poorly fitted or top-dose-only effect, or another doubt; inactive means no such curve, though single readings can be large; an effect the other way counts as inactive or inconclusive.

CN(Cc1nccn1C)C(=O)c1cc(COc2ccc3ncccc3c2)on1	Nrf2 inh 20.6µM
CCCCCOc1ccc(C(=O)C(CCC(CNC(C)(C)C)C(=O)c2ccc(OCCCCC)cc2)CNC(C)(C)C)cc1 (stereo not drawn)	ALOX12 inh inconclusive (no result: Nrf2 inh, Nrf2 ARE act, A549 tox, IDH1 R132H inh)
Cc1ccc(-c2cc(C(=O)N3CCN(CC(=O)NC4CC4)CC3)c3ccccc3n2)o1	ALOX12 inh inconclusive (no result: Nrf2 inh, Nrf2 ARE act, A549 tox, IDH1 R132H inh)
COc1ccc(C(=O)C(Br)C(=O)c2ccc(OC)cc2)cc1	ALOX12 inh 6.3µM (no result: Nrf2 inh, Nrf2 ARE act, A549 tox, IDH1 R132H inh)
O=[N+]([O-])c1ccccc1C(=Nc1ccccc1)c1c(O)cc(O)cc1O	ALOX12 inh 44.7µM (no result: Nrf2 inh, A549 tox)
c1ccc(OCCOCCN2CCOCC2)cc1	none
S=C(NC(=NC=C(Cl)Cl)c1ccc(Cl)cc1)Nc1ccc(Cl)cc1	ALOX12 inh 20µM (no result: Nrf2 inh, Nrf2 ARE act, A549 tox, IDH1 R132H inh)
Clc1cccc(CN2CCSCC2)c1	ALOX12 inh 0.355µM
CC1CCC(C)[S+]1c1cc(O)ccc1O (stereo not drawn)	ALOX12 inh 10µM (no result: Nrf2 inh, Nrf2 ARE act, A549 tox, IDH1 R132H inh)
COCCNc1nc(-c2ccc(NC(=O)C(C)(C)C)cc2)cs1	none (no result: Nrf2 inh, Nrf2 ARE act, A549 tox, IDH1 R132H inh)
Cc1ccc(C(=O)O/N=C\c2ccc(N3CCCCC3)c([N+](=O)[O-])c2)cc1	none
COc1ncccc1C(=O)N1CCCC(N2CCN(c3ccc(F)cc3)CC2)C1 (stereo not drawn)	none
CCCn1c(CN(Cc2ccccc2)Cc2ccccc2)nc2c1c(=O)[nH]c(=O)n2C	none (no result: Nrf2 inh, Nrf2 ARE act, A549 tox, IDH1 R132H inh)
O=C(O)c1ccc(N=N/C(=N\Nc2ccc(C(=O)O)cc2)c2ccccc2)cc1	A549 tox inconclusive
Oc1ccc(/C=N/N2CCN(C3c4ccccc4-c4ccccc43)CC2)cc1O	ALOX12 inh 18µM
Brc1ccc(CN2CCSCC2)cc1	LDHA block -30.2, ALOX12 inh inconclusive
Cc1ccc(C(=O)c2cnc3cc4c(cc3c2S(=O)(=O)c2ccccc2)OCCO4)cc1	Nrf2 inh inconclusive, Nrf2 ARE act 13µM
Cc1ccc(C)c(-c2csc(-c3cc4ccc(O)cc4oc3=O)n2)c1	none (no result: Nrf2 inh, Nrf2 ARE act, A549 tox, IDH1 R132H inh)
COc1cccc(Nc2nc(-c3cc4cc(Cl)ccc4oc3=O)cs2)c1	none (no result: Nrf2 inh, Nrf2 ARE act, A549 tox, IDH1 R132H inh)
O=C(C1=C[C@H](c2ccc3c(c2)OCO3)C[C@H](OCc2ccc(CO)cc2)O1)N1CCN(Cc2ccc3c(c2)OCO3)CC1	Nrf2 inh 20.6µM
O=C(CSc1nc2ccccc2s1)Nc1cccc(C(F)(F)F)c1	LDHA block -30 (no result: Nrf2 inh, Nrf2 ARE act, A549 tox, IDH1 R132H inh)
CCOC(=O)c1ccc(-c2ccc(/C=C/C(=O)c3ccccc3)o2)cc1	ALOX12 inh inconclusive (no result: Nrf2 inh, Nrf2 ARE act, A549 tox, IDH1 R132H inh)
COc1ccc(S(=O)(=O)/N=C2/NC(=O)/C(=C/c3ccco3)S2)cc1	ALOX12 inh 18µM
CC(/C=C/c1ccco1)=N/NC(=O)Cc1cccs1	Nrf2 ARE act inconclusive
COc1ccc(C)cc1NC(=O)Cn1c(C)nc2c(sc3cccc(F)c32)c1=O	none (no result: Nrf2 inh, Nrf2 ARE act, A549 tox, IDH1 R132H inh)
CCSc1ncc(Cl)c(C(=O)N(Cc2ccc(N(C)C)cc2)Cc2ccco2)n1	Nrf2 inh 18.4µM, ALOX12 inh inconclusive (no result: IDH1 R132H inh)
CCOC(=O)c1sc(N2C(=O)C(O)=C(C(=O)c3ccc(C)o3)C2c2ccc(OC)c(OC)c2)nc1C (stereo not drawn)	Nrf2 inh inconclusive, A549 tox inconclusive
CS(=O)(=O)n1nc(OC(=O)c2cccc3ccccc23)cc1N	Nrf2 ARE act 14µM
COc1ccccc1CNc1ncncc1-c1nc(-c2ccccc2)no1	none (no result: LDHA block, Nrf2 inh, Nrf2 ARE act, A549 tox, IDH1 R132H inh)
COc1cc(CNC(=O)[C@H]2CCC[C@H]2NC(=O)c2ccc(OC)nc2)cc(OC)c1	none (no result: LDHA block, Nrf2 inh, Nrf2 ARE act, A549 tox, IDH1 R132H inh)
CC12C=CC(=O)C=C1CCC1C2C(=O)CC2(C)C1CCC2(O)C(=O)CO (stereo not drawn)	Nrf2 inh 0.29µM
CC(Oc1ccc(F)cc1)C(=O)NC1(C#N)CCCCC1 (stereo not drawn)	none (no result: Nrf2 inh, Nrf2 ARE act, A549 tox, IDH1 R132H inh)
O=C1c2ccccc2C(=O)c2c(Nc3ccc(CCO)cc3)ccc(O)c21	Nrf2 inh inconclusive, Nrf2 ARE act 4µM, A549 tox inconclusive
COCCNc1nc(-c2ccc(N3CCCC3=O)cc2)cs1	ALOX12 inh 11.2µM (no result: Nrf2 inh, Nrf2 ARE act, A549 tox, IDH1 R132H inh)
Cc1ccc(-c2n[nH]c3c2C(c2cccc(O)c2)N(c2ccc(C(=O)O)cc2)C3=O)cc1 (stereo not drawn)	ALOX12 inh inconclusive
